# Experimental data: PubChem BioAssay (EPA / NIEHS)
# Inconclusive results are not listed. Activity calls are given as the source filed them. The calls were made as follows, unless noted: active = hit-call score of the fitted dose curve at least 0.9, where 1 is the maximum; inconclusive = response in the unintended direction; inactive = score below 0.9.
# Experiments:
# PGR (gene 5241) [1] = target: PGR (gene 5241) (UniProt P06401); test: TOX21_PR_BLA_Followup_Agonist_ratio: Tox21 HEK293 Progesterone Receptor (PR) Agonism Beta-lactamase Follow-Up Assay, Ratio (AID 2283933)
# Outline: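 Ratio-based beta-lactamase reporter signal after 16 hr compound treatment of PR-UAS-bla HEK293T cells at 37C. Substrate loading lasted 2 hr at room temperature.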
# PGR (gene 5241) [2] = target: PGR (gene 5241) (UniProt P06401); test: TOX21_PR_BLA_Followup_Antagonist_ratio: Tox21 HEK293 Progesterone Receptor (PR) Antagonism Beta-lactamase Follow-Up Assay, Ratio (AID 2283934);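 also: PR-UAS-bla HEK293T cells stimulated with 1 nM R5020 agonist for 16 hr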
# Outline: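 Measured in PR-UAS-bla HEK293T cells co-treated with compound and 1 nM promegestone for 16 hr; beta-lactamase ratio read after 2 h FRET substrate loading, with parallel CellTiter-Glo cytotoxicity.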
# [3] = TOX21_PR_BLA_Followup_Agonist_viability: Viability Assessment in the Tox21 HEK293 Progesterone Receptor (PR) Agonism Beta-lactamase Follow-Up Assay (AID 2283935);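 also: signal loss means lower viability so actives are cytotoxic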
# Outline: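 Viability is read as CellTiter-Glo luminescence, where loss of signal indicates cytotoxicity. The cells are PR-UAS-bla HEK293T given compounds for 16 hr at 37C and 5% CO2, in the same wells used for the bla readout.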
# [4] = TOX21_PR_BLA_Followup_Antagonist_viability: Viability Assessment in the Tox21 HEK293 Progesterone Receptor (PR) Antagonism Beta-lactamase Follow-Up Assay (AID 2283936);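 also: cells exposed to compound with R5020 agonist for 16 h; hits lower the luminescence signal meaning cytotoxicity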
# Outline: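 PR-UAS-bla HEK293T cells in medium with 2% charcoal-stripped FBS were treated with compounds plus R5020 for 16 hr at 37C. After the beta-lactamase read, CellTiter-Glo was added to the same wells and luminescence read after 30 min at room temperature.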
# PGR (gene 5241) [5] = target: PGR (gene 5241) (UniProt P06401); test: TOX21_PR_LUC_Followup_Agonist: Tox21 HEK293 Progesterone Receptor (PR) Agonism Luciferase Follow-Up Assay (AID 2283937; active = hit-call score of the fitted dose curve at least 0.9, where 1 is the maximum; inactive = score below 0.9)
# Outline: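 In HEK293 cells stably expressing PR-A with a luciferase reporter, compounds were incubated 16 h at 37C, and induced luminescence was quantified with ONE-Glo, multiplexed with cell viability.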
# PGR (gene 5241) [6] = target: PGR (gene 5241) (UniProt P06401); test: TOX21_PR_LUC_Followup_Antagonist: Tox21 HEK293 Progesterone Receptor (PR) Antagonism Luciferase Follow-Up Assay (AID 2283938);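 also: curve fitted upward as signal gain over DMSO baseline despite antagonist label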
# Outline: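 HEK293-PR-A-luc cells, 3,000/well, preincubated 5 h at 37C before compound addition in DMSO; 16 h compound exposure at 37C. ONE-Glo luciferase luminescence read after 30 min at room temperature, fitted relative to DMSO baseline.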
# [7] = target: Thyroid hormone receptor alpha (Rattus norvegicus) + Thyroid hormone receptor beta (Rattus norvegicus) (UniProt P18113+P63059); test: TOX21_TR_LUC_GH3_Agonist_Followup: Tox21 GH3 Thyroid Hormone Receptor Agonism Luciferase Follow-Up Assay (AID 2283939)
# Outline: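 Agonist-mode confirmatory run: 15 concentrations (5 nM to 92 uM final) on GH3 rat pituitary cells, 24 h at 37C/5% CO2, T3 as positive control. Luminescence read with ONE-Glo after 30 min.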
# [8] = CEETOX_H295R_DOC_noMTC: CeeTox H295R High-throughput Steroidogenesis Assay for DOC, maximum tolerated concentration (MTC) filtered results only (AID 2283918; active = hit-call score of the fitted dose curve at least 0.9, where 1 is the maximum; inactive = score below 0.9); conditions: actives raise or lower the signal
# Outline: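 11-Deoxycorticosterone secreted by human adrenal H295R cells quantified by HPLC-MS/MS after 48 h chemical exposure (0.1% DMSO), following 48 h 10 uM forskolin prestimulation. Concentrations not filtered by MTT-derived MTC; bidirectional fitting.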
# [9] = CEETOX_H295R_PROG_noMTC: CeeTox H295R High-throughput Steroidogenesis Assay for Progesterone (PROG), maximum tolerated concentration (MTC) filtered results only (AID 2283920; active = hit-call score of the fitted dose curve at least 0.9, where 1 is the maximum; inactive = score below 0.9); conditions: actives raise or lower the signal
# Outline: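 Progesterone secreted into medium was measured by HPLC-MS/MS after MTBE extraction, following 48 h chemical exposure (0.1% DMSO) of forskolin-prestimulated (10 uM, 48 h) H295R adrenal cells. Gain or loss fitted against DMSO; no MTC filtering.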
# [10] = CEETOX_H295R_TESTO_noMTC: CeeTox H295R High-throughput Steroidogenesis Assay for Testosterone (TESTO), maximum tolerated concentration (MTC) filtered results only (AID 2283924; active = hit-call score of the fitted dose curve at least 0.9, where 1 is the maximum; inactive = score below 0.9); conditions: actives raise or lower the signal
# Outline: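 Medium testosterone, measured by HPLC-MS/MS after liquid-liquid extraction, was fitted in both directions relative to DMSO without MTC filtering. Adrenal H295R cells received 48 h chemical exposure (0.1% DMSO final) after 48 h forskolin (10 uM) prestimulation; viability by MTT.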
# Chain of Thyroid hormone receptor alpha (Rattus norvegicus) + Thyroid hormone receptor beta (Rattus norvegicus) (P63059 whole entry, looked up): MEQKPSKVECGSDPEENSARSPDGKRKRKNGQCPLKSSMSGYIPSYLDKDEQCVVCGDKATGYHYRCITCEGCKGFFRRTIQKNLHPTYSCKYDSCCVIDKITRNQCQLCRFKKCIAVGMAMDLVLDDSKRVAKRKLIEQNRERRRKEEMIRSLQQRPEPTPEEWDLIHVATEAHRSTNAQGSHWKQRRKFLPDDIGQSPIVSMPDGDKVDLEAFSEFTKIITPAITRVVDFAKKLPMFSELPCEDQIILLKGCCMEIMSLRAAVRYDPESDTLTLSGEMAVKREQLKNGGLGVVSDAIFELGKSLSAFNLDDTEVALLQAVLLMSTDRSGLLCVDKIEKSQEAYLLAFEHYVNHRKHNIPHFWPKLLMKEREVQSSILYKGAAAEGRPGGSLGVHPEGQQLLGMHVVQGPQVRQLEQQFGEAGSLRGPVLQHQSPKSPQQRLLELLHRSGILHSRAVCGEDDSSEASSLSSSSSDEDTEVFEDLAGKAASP
# Chain of Thyroid hormone receptor alpha (Rattus norvegicus) + Thyroid hormone receptor beta (Rattus norvegicus) (P18113 whole entry, looked up): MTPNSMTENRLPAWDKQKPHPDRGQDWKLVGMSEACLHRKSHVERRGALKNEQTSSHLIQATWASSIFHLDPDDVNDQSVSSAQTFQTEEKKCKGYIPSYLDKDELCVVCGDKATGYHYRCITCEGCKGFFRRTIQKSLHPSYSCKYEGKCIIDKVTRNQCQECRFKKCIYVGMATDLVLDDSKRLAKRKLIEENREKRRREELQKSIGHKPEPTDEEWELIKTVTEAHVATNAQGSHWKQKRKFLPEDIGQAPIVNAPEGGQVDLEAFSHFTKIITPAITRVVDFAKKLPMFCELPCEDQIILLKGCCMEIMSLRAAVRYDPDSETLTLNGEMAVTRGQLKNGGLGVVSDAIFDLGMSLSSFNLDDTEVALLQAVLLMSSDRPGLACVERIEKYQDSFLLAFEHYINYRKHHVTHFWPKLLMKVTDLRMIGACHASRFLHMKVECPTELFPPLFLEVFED
# Chain of PGR (gene 5241) (P06401 whole entry, looked up): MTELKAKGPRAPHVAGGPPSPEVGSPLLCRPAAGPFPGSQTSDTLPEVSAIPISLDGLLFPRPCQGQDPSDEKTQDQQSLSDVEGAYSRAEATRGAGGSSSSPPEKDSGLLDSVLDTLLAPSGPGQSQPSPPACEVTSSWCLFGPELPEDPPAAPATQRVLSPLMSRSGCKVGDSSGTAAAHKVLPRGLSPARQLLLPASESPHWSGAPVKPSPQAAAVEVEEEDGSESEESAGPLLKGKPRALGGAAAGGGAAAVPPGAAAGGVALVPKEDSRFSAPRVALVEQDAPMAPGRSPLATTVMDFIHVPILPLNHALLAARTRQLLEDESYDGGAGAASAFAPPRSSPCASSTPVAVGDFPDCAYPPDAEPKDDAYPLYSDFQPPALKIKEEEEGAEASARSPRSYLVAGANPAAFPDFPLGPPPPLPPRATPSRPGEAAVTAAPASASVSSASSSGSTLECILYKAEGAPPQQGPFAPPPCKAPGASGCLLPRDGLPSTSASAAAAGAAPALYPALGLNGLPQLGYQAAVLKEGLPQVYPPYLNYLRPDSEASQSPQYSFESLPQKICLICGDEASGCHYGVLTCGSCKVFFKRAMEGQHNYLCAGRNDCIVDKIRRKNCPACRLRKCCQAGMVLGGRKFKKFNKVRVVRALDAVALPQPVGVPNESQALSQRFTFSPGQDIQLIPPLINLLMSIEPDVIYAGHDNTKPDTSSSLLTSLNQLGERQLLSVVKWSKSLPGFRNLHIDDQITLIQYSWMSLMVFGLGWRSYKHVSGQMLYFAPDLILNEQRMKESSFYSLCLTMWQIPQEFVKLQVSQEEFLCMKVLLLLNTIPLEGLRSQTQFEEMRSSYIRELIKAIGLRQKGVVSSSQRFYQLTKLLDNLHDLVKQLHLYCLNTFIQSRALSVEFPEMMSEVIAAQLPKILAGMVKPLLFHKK
smiles,measurement,setting,value
CC(C)CC(C)(c1ccc(O)cc1)c1ccc(O)cc1,outcome,PGR (gene 5241) [1],inactive
same,AC50,PGR (gene 5241) [2],12.7 µM (active)
same,outcome,[3],inactive
same,outcome,[4],inactive
same,outcome,PGR (gene 5241) [5],inactive
same,AC50,PGR (gene 5241) [6],12.2 µM (active)
CC1(C)COP(Oc2ccccc2)OC1,outcome,[7],inactive
c1cc[c]([Sb]([c]2ccccc2)[c]2ccccc2)cc1,outcome,[8],inactive
same,AC50,[9],10.8 µM (active)
same,outcome,[10],inactive
CC(O)(CS(=O)(=O)c1ccc(F)cc1)C(=O)Nc1ccc(C#N)c(C(F)(F)F)c1 (stereo not given),AC50,PGR (gene 5241) [2],5.64 µM (active)
same,AC50,PGR (gene 5241) [6],6.97 µM (active)
OC(c1ccc(Cl)cc1)(c1ccc(Cl)cc1)c1cccnc1,outcome,PGR (gene 5241) [1],inactive
same,AC50,PGR (gene 5241) [2],29.3 µM (active)
same,outcome,[3],inactive
same,outcome,[4],inactive
same,outcome,PGR (gene 5241) [5],inactive
same,AC50,PGR (gene 5241) [6],62.2 µM (active)
Nc1ccc(-c2ccccc2)cc1,AC50,PGR (gene 5241) [2],22.3 µM (active)
same,outcome,[3],inactive
same,outcome,[4],inactive
same,outcome,PGR (gene 5241) [6],inactive
Cc1ccccc1OP(=O)(Oc1ccccc1C)Oc1ccccc1C,outcome,PGR (gene 5241) [1],inactive
same,AC50,PGR (gene 5241) [2],39.9 µM (active)
same,outcome,[3],inactive
same,outcome,[4],inactive
same,outcome,PGR (gene 5241) [5],inactive
same,outcome,PGR (gene 5241) [6],inactive
CC(C)(C1CCC(O)CC1)C1CCC(O)CC1 (stereo not given),outcome,PGR (gene 5241) [2],inactive
same,outcome,[3],inactive
same,outcome,PGR (gene 5241) [6],inactive
O=S(=O)(c1ccc(Cl)cc1)c1cc(Cl)c(Cl)cc1Cl,AC50,PGR (gene 5241) [2],27.3 µM (active)
same,outcome,[3],inactive
same,outcome,[4],inactive
same,AC50,PGR (gene 5241) [6],61 µM (active)
Cc1cc(Cl)ccc1N,outcome,[8],inactive
same,AC50,[9],24.1 µM (active)
CCCSP(=S)(OCC)Oc1ccc(Cl)cc1Cl (stereo not given),AC50,PGR (gene 5241) [2],22.6 µM (active)
same,outcome,[3],inactive
same,outcome,[4],inactive
same,AC50,PGR (gene 5241) [6],24.3 µM (active)
c1csc(-c2ccc(-c3cccs3)s2)c1,outcome,[7],inactive
O=C(Cl)OCCOCCOC(=O)Cl,outcome,[7],inactive
O=S(=O)(Oc1ccc(Cl)cc1)c1ccc(Cl)cc1,outcome,PGR (gene 5241) [2],inactive
same,outcome,[3],inactive
same,outcome,[4],inactive
same,outcome,PGR (gene 5241) [6],inactive
OC[P+](CO)(CO)CO,AC50,[8],12.3 µM (active)
same,AC50,[9],2.5 µM (active)
CCCSP(=S)(OCC)Oc1ccc(SC)cc1 (stereo not given),outcome,PGR (gene 5241) [2],inactive
same,outcome,[3],inactive
same,outcome,[4],inactive
same,outcome,PGR (gene 5241) [6],inactive
CCOP(=S)(OCC)Oc1ccc(Cl)cc1Cl,AC50,PGR (gene 5241) [2],33.2 µM (active)
same,outcome,[3],inactive
same,outcome,PGR (gene 5241) [6],inactive
O=[N+]([O-])c1ccc(Nc2ccccc2)cc1,AC50,PGR (gene 5241) [2],11.4 µM (active)
same,outcome,[3],inactive
same,outcome,[4],inactive
same,AC50,PGR (gene 5241) [6],12.8 µM (active)
